# Values quoted from earlier work, collected in PubChem BioAssay AID977611.
# The campaign covered roughly 3,900 compounds. About 3,900 (100%) were called active. No cut-off is given here; in the data, nearly all actives have Kd up to about 4200 µM. The set was probably picked from earlier hits. The list shows a part of the results. Non-standard residues stand in square brackets, D forms with d. Square brackets hold non-standard residues; d marks the D form. Residues, ends and D or L forms follow the SMILES beside them. Peptide text beside a SMILES is read from it. * marks the point of attachment. Orn(CH(NH2)2) = NC(N)NCCC[C@H](N)C(=O)O; Benzoyl(4-Br) = O=C(c1ccc(Br)cc1)*; Benzoyl(4-F) = O=C(c1ccc(F)cc1)*; ΔPro = O=C(O)[C@@H]1C=CCN1
# Assay: PubChem AID 977611
# Conditions: PDB protein-ligand complexes, literature Kd
molecule,measurement,setting,value
CC[C@H](C)[C@H](NC(=O)[C@H](CC(N)=O)NC(=O)[C@H](CCSC)NC(=O)[C@@H](N)CCCNC(N)N)C(=O)N[C@@H](CCC(N)=O)C(=O)N[C@@H](CCSC)C(=O)N[C@@H](CC(C)C)C(=O)N[C@@H](CC(C)C)C(=O)N[C@@H](CCC(=O)O)C(=O)N[C@@H](C)C(=O)N[C@@H](C)C(=O)N[C@@H](CC(=O)O)C(=O)N[C@@H](Cc1ccc(O)cc1)C(=O)N[C@@H](CC(C)C)C(=O)N[C@@H](CCC(=O)O)C(=O)N[C@@H](CCCNC(N)N)C(=O)O (H-[Orn(CH(NH2)2)]MNIQMLLEAADYLE[Orn(CH(NH2)2)]-OH),Kd,"protein: mammalian Sin3A PAH2 domain, PDB entry 1g1e",0.029 µM (active)
same,Kd,"protein: mammalian mSin3A (mSin3A) PAH2 domain, PDB entry 1s5q",5.2 µM (active)
CC[C@H](C)[C@H](NC(=O)[C@H](CC(C)C)NC(=O)[C@H](CCCNC(N)N)NC(=O)[C@@H](N)CC(N)=O)C(=O)N[C@@H](CC(C)C)C(=O)O (H-N[Orn(CH(NH2)2)]LIL-OH),Kd,"protein: Chaperone protein DnaK, PDB entry 4ezy",2.26 µM (active)
H-EDMYRAADEIAKE-OH,Kd,"protein: E3 ubiquitin-protein ligase RNF31 HOIP 5-180, PDB entry 4oyk",0.18 µM (active)
CO/N=C(\C(=O)N[C@@H]1C(=O)N2C(C(=O)O)=C(COC(N)=O)CS[C@H]12)c1ccco1,Kd,"protein: PA4794, PDB entry 4kov",177 µM (active)
CO/N=C(\C(=O)N[C@@H]1C(=O)N2C(C(=O)O)=C(COC(C)=O)CS[C@H]12)c1csc(N)n1,Kd,"protein: PA4794, PDB entry 4kot",3.5 µM (active)
Cc1oc2ccc(NS(=O)(=O)c3ccc(Cl)cc3)cc2c1C(=O)O,Kd,"protein: Non-structural protein 5, PDB entry 3vws",225 µM (active)
CC[C@H](C)[C@H](NC(=O)[C@H](CCCCNC(=O)c1ccc(F)cc1)NC(=O)[C@H](CO)NC(=O)[C@@H](NC(=O)[C@@H]1CCCN1C(=O)[C@@H](N)Cc1c[nH]c2ccccc12)[C@@H](C)O)C(=O)O (H-WPTSK(Benzoyl(4-F))I-OH),Kd,"protein: Golgi-associated PDZ and coiled-coil motif-containing protein CAL PDZ (CALP) domain, PDB entry 4nms",11.4 µM (active)
H-WPK(Ac)SII-OH,Kd,"protein: Golgi-associated PDZ and coiled-coil motif-containing protein CAL PDZ (CALP) domain, PDB entry 4nmp",91.9 µM (active)
CC[C@H](C)[C@H](NC(=O)[C@H](CCCCNC(=O)c1ccc(Br)cc1)NC(=O)[C@H](CO)NC(=O)[C@@H](NC(=O)[C@@H]1CCCN1C(=O)[C@@H](N)Cc1c[nH]c2ccccc12)[C@@H](C)O)C(=O)O (H-WPTSK(Benzoyl(4-Br))I-OH),Kd,"protein: Golgi-associated PDZ and coiled-coil motif-containing protein CAL PDZ (CALP) domain, PDB entry 4nmv",11.1 µM (active)
CN1CC/C=C/CCCCCCC(=O)Cc2c(Cl)c(O)cc(O)c2C1=O,Kd,"protein: Hsp90 N-terminal domain, PDB entry 4ce1",41.8 µM (active)
CN1CC/C=C/CCCCCC(=O)Cc2c(Cl)c(O)cc(O)c2C1=O,Kd,"protein: Hsp90 N-terminal domain, PDB entry 4ce2",144 µM (active)
CN1CCC/C=C\CCCC(=O)Cc2c(Cl)c(O)cc(O)c2C1=O,Kd,"protein: Hsp90 N-terminal domain, PDB entry 4ce3",110 µM (active)
O=c1cc(-c2ccc(O)cc2)oc2ccccc12,Kd,"protein: Tankyrase-2, PDB entry 4kzq",0.788 µM (active)
CC[C@H](C)[C@H](NC(=O)[C@@H]1CCCN1C(=O)CNC(=O)[C@H](CC(N)=O)NC(=O)[C@@H]1CCCN1C(=O)[C@H](CO)NC(=O)[C@H](Cc1ccccc1)NC(=O)[C@H](CC(C)C)NC(=O)[C@H](Cc1ccc(O)cc1)NC(=O)[C@@H](N)CC(N)=O)C(=O)N[C@@H](C)C(=O)N[C@@H](CCCNC(N)N)C(=O)N[C@@H](C)C(=O)N[C@@H](Cc1c[nH]c2ccccc12)C(=O)O (H-NYLFSPNGPIA[Orn(CH(NH2)2)]AW-OH),Kd,"protein: Ephrin type-B receptor 4, PDB entry 2bba",0.07 µM (active)
CC(C)C[C@H](NC(=O)[C@@H]1CCCN1C(=O)[C@H](CO)NC(=O)[C@H](Cc1ccc(O)cc1)NC(=O)[C@@H](NC(=O)[C@H](Cc1c[nH]c2ccccc12)NC(=O)[C@H](CO)NC(=O)[C@H](CCCNC(N)N)NC(=O)[C@H](CCC(=O)O)NC(=O)[C@H](CC(=O)O)NC(=O)[C@@H](NC(=O)[C@@H]1C=CCN1C(=O)[C@H](Cc1ccccc1)NC(=O)[C@@H](N)Cc1ccc(O)cc1)[C@@H](C)O)C(C)C)C(=O)N[C@@H](Cc1c[nH]cn1)C(=O)O (H-YF[ΔPro]TDE[Orn(CH(NH2)2)]SWVYSPLH-OH),Kd,"protein: clathrin adaptor AP-2 complex subunit beta-1, PDB entry 3h1z",22 µM (active)
CC(C)C[C@H](NC(=O)[C@H](Cc1ccc(O)cc1)NC(=O)[C@H](CO)NC(=O)CNC(=O)[C@H](Cc1ccc(O)cc1)NC(=O)[C@@H]1CCCN1C(=O)[C@H](Cc1ccc(O)cc1)NC(=O)[C@H](Cc1c[nH]c2ccccc12)NC(=O)[C@@H](NC(=O)[C@@H](N)CCCNC(N)N)C(C)C)C(=O)N[C@H](C(=O)N[C@@H](C)C(=O)N[C@@H](CO)C(=O)NCC(=O)N[C@@H](CO)C(=O)O)[C@@H](C)O (H-[Orn(CH(NH2)2)]VWYPYGSYLTASGS-OH),Kd,"protein: Concanavalin A(ConA), PDB entry 1jyc",46 µM (active)
CC[C@H](C)[C@H](N)C(=O)N[C@H](C(=O)NCC(=O)NCC(=O)N[C@@H](Cc1ccc(O)cc1)C(=O)N1CCC[C@H]1C(=O)N[C@@H](Cc1c[nH]c2ccccc12)C(=O)N[C@@H](Cc1c[nH]c2ccccc12)C(=O)N[C@@H](CCSC)C(=O)O)C(C)C (H-IVGGYPWWM-OH),Kd,"protein: Hepatocyte growth factor HGF-Beta V495, PDB entry 4o3t",43 µM (active)
